# Screening results (PubChem BioAssay)
# Compounds with a hit are over-represented: about 6% of the library has one in this group of screens.
# PLK1 PBD block: inhibitors of human PLK1 polo-box domain binding. P53350. Plk1 PBD binding of FITC phosphopeptide, fluorescence polarization. Potency, µM, inactives show max response, negative = inhibition, most hits filed as inhibitors. 360,000 compounds, 2.8% hits. AID 720504; also: series mostly up to about 57 µM; nearly all actives have a fitted effect of over 65% in size
# VDR inh: inhibitors of human vitamin D receptor | P11473 | VDR-SRC2-3 peptide fluorescence polarization, 2 h | Potency, µM, for inactives: max response, negative = inhibition, actives largely listed as inhibitors | 400,000 compounds, 0.93% hits
# Target sequence (P11473 whole entry, looked up): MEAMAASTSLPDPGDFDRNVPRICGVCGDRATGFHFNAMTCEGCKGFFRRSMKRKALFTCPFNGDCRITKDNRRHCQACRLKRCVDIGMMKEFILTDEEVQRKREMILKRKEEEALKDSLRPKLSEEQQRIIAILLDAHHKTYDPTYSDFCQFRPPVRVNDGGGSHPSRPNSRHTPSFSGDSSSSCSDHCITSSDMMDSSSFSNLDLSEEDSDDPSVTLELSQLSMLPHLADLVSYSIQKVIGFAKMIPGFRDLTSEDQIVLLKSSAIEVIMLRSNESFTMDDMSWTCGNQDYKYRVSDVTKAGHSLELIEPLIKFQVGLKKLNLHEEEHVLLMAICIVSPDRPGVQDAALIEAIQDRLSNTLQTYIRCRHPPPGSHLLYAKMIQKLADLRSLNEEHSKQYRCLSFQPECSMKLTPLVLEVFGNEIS
#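 Inhibition of the VDR/SRC2-3 peptide interaction is quantified by fluorescence polarization. Compounds (23 nl, pintool) incubate with the reagents for 2 hours at ambient room temperature.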
# Tau fluor counter: counter-screen for tau fibril formation inhibitors. Potency, µM (series often up to 57.7 µM), for the others: at the highest dose activity change, negative = decrease. tau K18 P301L Alexa594 fluorescence, heparin fibrillization. 280,000 compounds, 0.93% hits; also: nearly all actives have a fitted effect of over 55% in size
#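 Human tau K18 P301L (15 uM unlabeled, 0.24 uM Alexa 594-labeled) in 100 mM sodium acetate pH 7 with 20 uM heparin, 6 hr at 37 C. ThT 30 uM added, 1 hr ambient; Alexa 594 FP and total fluorescence read at 555/632 nm.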
# Sfp PPTase inh: blocks B. subtilis Sfp PPTase activity; Biochemical Sfp PPTase activity, qHTS; Potency, µM, inactives show largest response in the series, negative = inhibition, hits mostly inhibitors; 310,000 compounds, 3.5% hits;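 also: the enzyme is Sfp with the accession as filed and its product quenches rhodamine fluorescence; 0% = enzyme reaction without inhibitor and -100% = no enzyme wells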
#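 Buffer: 50 mM Hepes-Na pH 7.6, 10 mM MgCl2, 0.01% Nonidet P-40, 0.01% BSA. Enzyme 15 nM, pre-exposed to compound 15 min; substrates then added and fluorescence change tracked over 30 min.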
# Tau ThT inhib: blocks human tau fibril formation measured by thioflavin T | Potency, µM (doses to about 57.4 µM), for the others: top-dose activity, negative = inhibition, actives largely listed as inhibitors | AID 1460 | recombinant tau K18 P301L (four-repeat tau fragment), heparin-induced fibrillization, ThT fluorescence | 270,000 compounds, 2.1% hits; also: nearly all actives have a fitted effect of over 55% in size
# Target sequence (P10636 561-689 P618L limits assumed): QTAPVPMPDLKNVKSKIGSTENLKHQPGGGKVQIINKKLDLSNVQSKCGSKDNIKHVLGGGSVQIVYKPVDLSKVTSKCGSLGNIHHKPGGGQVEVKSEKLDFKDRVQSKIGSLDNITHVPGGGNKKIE
#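 K18 P301L tau (15 uM + 0.24 uM Alexa 594-tagged), heparin 20 uM, NaOAc pH 7, 6 h 37 C; ThT 30 uM, 1 h RT, ex 450/em 510 nm.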
# Tau FP inhib: tau fibrillization inhibition (FP). P10636. K18 P301L tau heparin fibrillization, Alexa594 FP, 6 h. Potency, µM (titrated, usually from 57.7 µM), for inactives: at the highest dose activity, negative = inhibition, most hits filed as inhibitors. 280,000 compounds, 0.39% hits. AID 1468; also: nearly all actives have a fitted effect of over 55% in size
#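 Read-out: fluorescence polarization of Alexa 594-labeled tau (0.24 uM), 555 nm excitation, 632 nm emission. Mixtures held 15 uM unlabeled K18 P301L, compound and 20 uM heparin, pH 7 acetate buffer, incubated 6 hr at 37 C.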
# Numbers without * were called inactive; ? = inconclusive; / = no result given; ! = not confirmed by another sample; [ ] = dose if it differs, or a comment. Calls follow the shape of the dose curve; as a rule, active = well fitted curve in the direction sought with a large enough effect; inconclusive = small, poorly fitted or top-dose-only effect, or another doubt; inactive = no such curve, though single readings can be large; an effect the other way counts as inactive or inconclusive. Unless noted, % is scaled to controls: 0 for no effect and ±100 for the full control effect; potency is read from the fitted curve at half-maximal effect.
SMILES,PLK1 PBD block,VDR inh,Tau fluor counter,Sfp PPTase inh,Tau ThT inhib,Tau FP inhib
COc1cccc(NC(=O)/C=C/c2ccco2)c1,-13%,-1%,-15%,35µM*,?,-11%
NC(=O)c1c(NC(=O)C2c3ccccc3Oc3ccccc32)sc2c1CCCCC2,?,-28%,-13%,35µM*,?,3%
COc1ccc(C(=O)c2ccccc2)c(O)c1O,/,?,-22%,56µM*,?,-10%
COc1ccc(S(=O)(=O)N2CCN(CC(=O)N3CCc4ccccc4C3)CC2)cc1OC,7%,-7%,/,/,/,/
Cc1c(C(=O)N2CCN(c3cccc(Cl)c3)CC2)cccc1[N+](=O)[O-],30µM*,?,-10%,-2%,-8%,7%
O=C(NCCO)c1cc2cc(Cl)cc(Cl)c2oc1=O,13µM*,?,-20%,35µM*,?,-16%
Cc1nc(-c2ccc(Cl)cc2)sc1CCNC(=O)C(=O)Nc1ccc2c(c1)OCO2,/,2%,3%,/,?,1%
CC(C)=CCc1c(O)cc2oc3c(CC=C(C)C)c(O)c(O)c(CC=C(C)C)c3c(=O)c2c1O,-21%,-11%,14µM*[quencher],-5%,?,-5%
O=C1NN(c2ccccc2)C(=O)/C1=C/c1ccc(-c2ccc(C(=O)O)cc2)o1,21µM*,?,/,-1%,/,/
COc1ccc(CN2C[C@H](Cc3ccccc3)[C@@H](CC(=O)Nc3ccccc3)C2=O)cc1,-1%,-11%,/,-4%,/,/
Cc1ccsc1/C=C/c1ccc2ccccc2n1,25%,0%,-17%,-21%,?,-1%
Cc1ccc(C)c(S(=O)(=O)ON2C(=O)c3ccccc3C2=O)c1,2.7µM*,20µM*,-11%,18µM*,?,-11%
Cc1cc(C(=O)OCC(N)=O)c(C)n1-c1ccccc1,24µM*,79µM*,-6%,-13%,-6%,-3%
O=C(CSc1nc2nc(-c3cccs3)cc(C(F)(F)F)c2c(=O)[nH]1)Nc1c(F)c(F)c(F)c(F)c1F,34µM*,20%,-3%,12%,7%,-5%
CCOc1ccc(-c2cc(NC(=O)c3c(F)cccc3F)c(C(=O)O)s2)cc1,34µM*,?,/,-6%,/,/
c1ccc2c(c1)oc1c(-c3cccc4nccn34)cccc12,-3%,/,/,/,/,/
CC1CCCC(NC(=O)CSc2ccc(F)cc2)C1C (centres undefined),-7%,6%,-6%,8%,-4%,2%
CCN(CC(=O)NCc1ccccn1)S(=O)(=O)c1ccc(Cl)cc1,27µM*,?,4%,?,-5%,-1%
Cc1cc(C)c(Nc2nn3c(=O)c4cc5c(cc4nc3s2)OCO5)c(C)c1,/,?,-27%,/,28µM*,?
Fc1ccc(CSc2nc3ccccc3[nH]2)c2ccccc12,-4%,-1%,?,24%,-23%,25µM*
Cc1ccc(S(=O)(=O)c2nnn3c2nc(NCc2ccccc2Cl)c2sccc23)cc1,/,17%,-14%,/,10%,?
COc1cccc(=O)c2c(C)n(C)c(C)c12,-10%,-8%,-7%,?,?,0%
COc1ccc(C(=O)N2CCC3(CC2)CCN(C(c2ccccc2)c2ccccc2)CC3)cc1,/,-18%,/,?,/,/
CCCCC[n+]1ccn(C2=C([O-])c3ccccc3C(=O)/C2=N\S(=O)(=O)c2ccccc2)c1,0%,-12%,-24%,-2%,?,-4%
COC(=O)C1=C(C)N(C)C(=O)/C1=C\c1ccco1,-3%,-16%,-11%,-8%,?,-9%
SMILES,PLK1 PBD block,VDR inh,Tau fluor counter,Sfp PPTase inh,Tau ThT inhib,Tau FP inhib
CC(C)(C)c1ccc(C(=O)N2CCC2(C)C(=O)NCc2ccc3c(c2)OCO3)cc1 (centres undefined),3%,/,/,/,/,/
CCc1ccc2[nH]c(=O)c(C(c3nnnn3CCOC)N3CCN(c4ccccc4)CC3)cc2c1 (centres undefined),-8%,-16%,-15%,32µM*,?,-4%
Cc1ccc2nc(NC(=O)C3CCN(S(=O)(=O)c4cc([N+](=O)[O-])ccc4Cl)CC3)sc2c1,-9%,-19%,?,-3%,?,6%
CC(C)c1ccc2oc(-c3cc(NC(=O)c4cccnc4)ccc3Cl)nc2c1,/,10%,?,/,2%,7.9µM*
COC(=O)c1ccc(CSCc2ccc(C(=O)OC)o2)o1,-29%,-24%,/,4%,/,/
COc1cccc(CN(C)Cc2cc(=O)oc3c(C)c(C)ccc23)c1,-3%,-6%,/,-13%,/,/
COc1ccc2c(=O)c3c(=O)n(Cc4ccco4)c(-c4ccco4)nc3oc2c1,?,-15%,?,?,28µM*,-3%
O=C(c1cccnc1)N1CCN(Cc2ccc3ccccc3c2)CC1,0%,-13%,/,-1%,/,/
CCOCCCNC(=S)NCCCNc1nc2c(C)cc(C)cc2cc1C#N,24µM*,?,-24%,?,?,2%
O=C(CSc1cnc2ccccc2n1)c1ccc(F)cc1,?,-7%,-15%,-61%,14µM*,-11%
O=C(O)c1ccc(NC(=S)NC(=O)c2ccc(-c3ccc(Br)cc3)o2)cc1,?,?,/,45µM*,/,/
COc1ccc(CCNC(=O)Nc2ccc3nc([C@@H]4O[C@H](CO)[C@@H](O)[C@H](O)[C@H]4O)[nH]c3c2)cc1Br,-8%,/,/,/,/,/
CCc1cnc2c(c1SCc1c(F)cccc1Cl)c(=O)n(C)c(=O)n2C,/,-5%,-6%,/,-9%,-7%
O=C(Nc1ccc(Cl)c(Cl)c1)c1cccc(S(=O)(=O)NCc2cccnc2)c1,-20%,-9%,?,3%,1%,?
C=CCNC(=S)NCc1cccnc1,-6%,-5%,-3%,79µM*,-3%,-12%
